AMA1-RON2 inh: AMA1-RON2 (P. falciparum) interaction inhibition | AlphaScreen AMA1-biotinylated RON2 peptide binding | Potency, µM (highest dose often 58.2 µM), actives largely listed as inhibitors | 360,000 compounds, 0.2% hits; further: nearly all actives have a fitted effect of over 45% in size
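AMA1 (3D7) with his tag at 25 nM final met compounds first, then biotinylated RON2 peptide at 25 nM; detection used donor plus acceptor beads, 10 µg/mL apiece, read by AlphaScreen after 30 min at room temperature.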
SARS PLpro yeast: SARS-CoV PLP inhibition in yeast. S. cerevisiae expressing SARS-CoV PLpro, growth rescue. Potency, µM (series often up to 32.9 µM), hits mostly activators. 330,000 compounds, 0.19% hits. AID 485353; calls by dose curve; further: nearly all actives have a fitted effect of over 55% in size
Pf growth 96h: P. falciparum growth inhibition at 96 hours. Potency, µM (titrated, usually from 28.7 µM), actives largely listed as inhibitors. AID 504834. P. falciparum luciferase reporter growth, 96 h. 320,000 compounds, 6.9% hits
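Delayed-death screen, second-generation endpoint: infected erythrocytes, 2% hematocrit, 0.05% parasitemia final; 96 hours at 37 C, 5% CO2; luciferase detection reagent; luminescence decrease equals reduced growth.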
Pf growth 48h: P. falciparum growth inhibition at 48 hours (one generation). P. falciparum luciferase growth in erythrocytes, 48 h. Potency, µM (doses to about 28.7 µM), actives largely listed as inhibitors. 310,000 compounds, 5.9% hits. AID 504832
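First compound was added to culture medium, then infected red cells at 0.1% parasitemia and 2% hematocrit (final). After incubation at 37 C under 5% CO2, luciferase detection reagent was dispensed and light output recorded.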
Large screens that a line does not name were inactive. Sampled rows, rich in hits. Any-hit rate of the full collection: about 9.4%. Unless noted, the call rests on the fitted dose curve; in most records, active means well fitted curve in the direction sought with a large enough effect; inconclusive means small, poorly fitted or top-dose-only effect, or another doubt; inactive means no such curve, though single readings can be large; an effect the other way counts as inactive or inconclusive.

Cc1[nH]nc2c1C(c1ccc(OC(=O)c3ccco3)cc1)C(C#N)=C(N)O2 (centres undefined)	none
COc1ccc(CN2C(=O)c3cccnc3C2=O)cc1S(=O)(=O)N1CCCC(C)C1 (centres undefined)	Pf growth 96h 15µM
CCCCN1/C(=C/c2cccc[n+]2C)Sc2cc(NC(C)=O)ccc21	Pf growth 48h 4.1µM
O=C(COC(=O)/C=C/c1ccc(Cl)cc1)Nc1ccccc1-c1ccccc1	none
CCOc1nc(-c2ccncc2)nc2ccccc12	Pf growth 96h inconclusive, Pf growth 48h inconclusive
O=C(CCS(=O)(=O)c1ccccc1)Nc1ncc([N+](=O)[O-])s1	Pf growth 48h inconclusive
Cc1cc(C(=O)CSc2nnnn2-c2ccc(O)cc2)c(C)n1Cc1ccc2c(c1)OCO2	Pf growth 48h inconclusive
C=CCOC(=O)C1=C(C)NC(SCC(=O)N(CC)CC)=C(C#N)C1c1ccco1 (centres undefined)	Pf growth 48h 13µM (no result: Pf growth 96h)
CC(C)(C)c1ccc(C(=O)N2CCCC2c2cccs2)cc1 (centres undefined)	Pf growth 96h inconclusive, Pf growth 48h 15µM
O=C(Nc1cccc(Cl)c1N1CCCC1)c1cc2ccccc2o1	Pf growth 96h 1.31µM
Cc1ccc(S(=O)(=O)N2CCN(C(=O)CN3C(=O)NC(C)(c4ccc5ccccc5c4)C3=O)CC2)cc1 (centres undefined)	none (no result: SARS PLpro yeast, Pf growth 96h, Pf growth 48h)
O=C(CCl)Nc1ccccc1Sc1ccccc1	SARS PLpro yeast 13µM, Pf growth 96h 9.3µM (no result: Pf growth 48h)
CCCc1nc2oc3c(NCCCN(C)C)ncnc3c2c2c1CCCC2	Pf growth 96h 13µM, Pf growth 48h 9.3µM
CC(=O)Nc1ccc(S(=O)(=O)Nc2c(NC3CCCCC3)c3ccccc3oc2=O)cc1	Pf growth 96h inconclusive
Cn1c(CCC(=O)Nc2ccc(F)cc2)nc2cc(S(=O)(=O)N3CCOCC3)ccc21	Pf growth 96h inconclusive
Cc1cc(C(=O)CSc2nnnn2-c2ccccc2)c(C)n1-c1ccc2c(c1)OCO2	Pf growth 96h 8.28µM, Pf growth 48h 10.4µM
Cn1cc(/C=N/NC(=O)c2ccccc2O)c2ccccc21	Pf growth 48h inconclusive
COc1ccc(OCCNC(=O)c2ccc(C)cc2)cc1	Pf growth 96h 2.9µM
c1ccc(C(c2ccccc2)N2CCN(Cc3nnnn3C3CCCC3)CC2)cc1	Pf growth 48h inconclusive
COc1cc(NC(=O)COC(=O)CC(C)(C)C)c(C)cc1[N+](=O)[O-]	Pf growth 96h inconclusive
O=C(NC1CCCC1)N[C@@H]1CC[C@@H](CC(=O)N2CCOCC2)O[C@@H]1CO	none (no result: SARS PLpro yeast, Pf growth 96h, Pf growth 48h)
CCc1ccc(N2C(=O)C3C4C=CC(CC4)C3C2=O)cc1 (centres undefined)	Pf growth 48h inconclusive
O=C(N/N=C/c1ccncc1)C1CC1(c1ccccc1)c1ccccc1 (centres undefined)	Pf growth 96h 5.2µM, Pf growth 48h inconclusive
CN(CCc1ccccc1)c1cc2c(c3c1ccn3C)C1CCC2C1 (centres undefined)	AMA1-RON2 inh 16µM (no result: SARS PLpro yeast, Pf growth 96h, Pf growth 48h)
CC(C)C[C@H](NC(=O)c1[nH]cnc1C(=O)Nc1ccc(CNC(=O)OC(C)(C)C)cc1)C(=O)OCc1ccccc1	Pf growth 96h inconclusive, Pf growth 48h 11.7µM
COc1ccc(CCNc2ccc(S(N)(=O)=O)cn2)cc1	none
Cc1cc(C)n(CC(=O)N2c3ccccc3Sc3ccc(C(F)(F)F)cc32)n1	Pf growth 96h inconclusive, Pf growth 48h 10µM
COc1cccc(NC(=O)CSc2nc3ccccc3c3nc4ccccc4n23)c1	Pf growth 48h 13µM
CCc1ccccc1-n1ncc(C(=O)Nc2ccc(OC)cc2)c1C	none (no result: SARS PLpro yeast, Pf growth 96h, Pf growth 48h)
CCOc1ccc(NC(=O)Cc2c(O)c3ccccc3[nH]c2=O)cc1	Pf growth 48h 2.9µM
Cc1ccccc1C(=O)NC1CCCCCCC1	none
COc1cc(-c2noc(CCC(N)=O)n2)cc(OC)c1OC	Pf growth 96h 9.3µM (no result: AMA1-RON2 inh)
CC(=O)Nc1ccc(NC(=O)CSc2nc(=O)n(CCCN3CCOCC3)c3c2CCC3)cc1	none (no result: SARS PLpro yeast, Pf growth 96h, Pf growth 48h)
CC(C)(C)[C@]1(O)CCN2C[C@H]3c4ccccc4CCc4cccc(c43)[C@@H]2C1	Pf growth 96h 3.7µM, Pf growth 48h 8.28µM
CN(C)c1ccc(CNc2ccc3c(c2)ncn3C)cc1	AMA1-RON2 inh 27µM (no result: Pf growth 48h)
CC1=Nc2ccccc2/C1=C\c1sc(Nc2ccc(C)cc2)nc1O	Pf growth 96h 6.6µM, Pf growth 48h inconclusive
COc1cccc(NC(=O)N(C)C[C@@H]2OCc3cn(nn3)CCCC(=O)N([C@H](C)CO)C[C@H]2C)c1	none (no result: SARS PLpro yeast, Pf growth 96h, Pf growth 48h)
CC(=O)N(CCC(c1ccccc1)c1ccco1)Cc1cccs1 (centres undefined)	none
CN(CC(=O)Nc1cccc(S(=O)(=O)N2CCCC2)c1)CC(=O)Nc1ccc(F)c(F)c1F	none (no result: SARS PLpro yeast, Pf growth 96h, Pf growth 48h)
Cc1nc(-c2ccc(-c3ccon3)s2)no1	none
O=C(O)c1ccc(S(=O)(=O)N[C@H](Cc2ccc([N+](=O)[O-])cc2)C(=O)O)cc1	SARS PLpro yeast 2.2µM (no result: AMA1-RON2 inh)
CN(C)CCN1CCN(C2CN(Cc3cn(Cc4ccc(F)cc4)nn3)S(=O)(=O)C2)CC1 (centres undefined)	none (no result: SARS PLpro yeast, Pf growth 96h, Pf growth 48h)
NC(=O)CC(NC(=O)Cc1ccc(Br)cc1)c1ccc(NC2CCCCCC2)c([N+](=O)[O-])c1 (centres undefined)	Pf growth 96h inconclusive, Pf growth 48h inconclusive
COc1cccc(CN(C)C(=O)CCc2nnc(-c3ccsc3)o2)c1	Pf growth 96h inconclusive, Pf growth 48h 10µM
COc1cc(N)cc(NC(=O)c2ccncc2)c1	none
CCOc1cc(CNCCO)cc(Br)c1OCc1ccccc1	Pf growth 48h inconclusive
Cc1c(C)c2cccnc2c2ncccc12	Pf growth 96h inconclusive, Pf growth 48h 1.85µM
Fc1ccc(Nc2ccnc(Nc3ccc(F)cc3)n2)cc1	Pf growth 96h inconclusive, Pf growth 48h 2.3µM
CCOC(=O)N1CCc2c(sc(NC(=O)CCS(=O)(=O)c3ccccc3)c2C(N)=O)C1	Pf growth 96h 15µM, Pf growth 48h inconclusive
CC(CN1CCC(n2nccc2NC(=O)CCCc2ccccc2)CC1)c1ccccc1 (centres undefined)	Pf growth 96h 12µM, Pf growth 48h 15µM
Cc1cccc(CCNC(=O)C2CCC(CNc3c(N4CCCC4)c(=O)c3=O)CC2)c1 (centres undefined)	Pf growth 96h 9.28µM (no result: Pf growth 48h)
CC(C)CNS(=O)(=O)c1cc(C(=O)OCC(=O)c2ccc3c(c2)OCCO3)c(Cl)cc1Cl	none
CCc1cccc2sc(N(CCCN3CCOCC3)C(=O)CS(=O)(=O)c3ccccc3)nc12	Pf growth 96h inconclusive, Pf growth 48h 9.3µM
COc1ccc(/C=C/C(=O)Nc2ccccc2F)cc1S(=O)(=O)N1CCOCC1	none (no result: Pf growth 96h, Pf growth 48h)
COc1ccc(Cl)cc1NC(=O)CN(C)C(=O)c1cc2c(s1)CCCC2	Pf growth 96h 5.2µM, Pf growth 48h 9.3µM
N#Cc1cccc(NC(=O)CNc2cccc(S(=O)(=O)N3CCCC3)c2)c1	Pf growth 96h inconclusive, Pf growth 48h 10.4µM
CC1CCCC(NC(=O)COC(=O)c2ccccc2Sc2ccccc2C#N)C1C (centres undefined)	none
CN(CC(=O)Nc1cccc(S(=O)(=O)N2CCCC2)c1)CC(=O)Nc1ccc(Cl)c(C(F)(F)F)c1	Pf growth 96h inconclusive, Pf growth 48h 15µM

Screening data: PubChem BioAssay, National Center for Advancing Translational Sciences (NCATS)
